Hits are enriched below; roughly 2.8% of the tested compounds scored in any of these assays.
Pol beta inh: blocks human DNA polymerase beta activity; P06746; Pol beta primer extension/strand displacement, fluorescence kinetic; Potency, µM (top dose mostly 114 µM), without a hit: at the top dose activity change, negative = inhibition, most hits filed as inhibitors; actives 1.3% (n = 340,000); AID 485314; also: potency is read from the fitted curve at half-maximal effect; % is scaled to controls: 0 for no effect and ±100 for the full control effect
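Human Pol beta at 10 nM; strand-displacement substrate 50 nM final. Compound exposure 15 min at room temperature before start, reaction 10 min at room temperature.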
POLK inh: DNA polymerase kappa (human) inhibition. Q9UBT6. purified Pol kappa, fluorescent DNA synthesis assay, 10 min. Potency, µM (titrated, usually from 107 µM), without a hit: top-dose activity, negative = inhibition, hits mostly inhibitors. actives 0.53% (n = 400,000). AID 588579; also: potency is read from the fitted curve at half-maximal effect; % is scaled to controls: 0 for no effect and ±100 for the full control effect
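Fluorescent qHTS in 1536-well format: enzyme (10 nM) and compound sat 15 min at room temperature before 50 nM substrate (final) was added. Signal taken at 0 and 10 min; no-enzyme buffer wells were negative controls.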
FEN1 inh-1: human FEN1 inhibition; P39748; Recombinant FEN1 flap cleavage, fluorescence, 15 min; Potency, µM (top dose mostly 114 µM), without a hit: at the top dose activity change, negative = inhibition, usual class: inhibitors; actives 0.35% (n = 390,000); AID 588795; also: potency is read from the fitted curve at half-maximal effect; % is scaled to controls: 0 for no effect and ±100 for the full control effect; nearly all actives have a fitted effect of over 65% in size
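Concentration–response screening of FEN1 (10 nM): 15 min compound preincubation at room temperature, reaction started with 50 nM substrate and read at 0 and 15 min. Corrected, normalized data were fitted by a four-parameter Hill equation.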
Pol eta inh: inhibitors of human DNA polymerase eta. actives 1.2% (n = 390,000). Potency, µM (series often up to 114 µM), for inactives: at the highest dose activity change, negative = inhibition, hits mostly inhibitors. recombinant Pol eta, fluorescent DNA replication assay; also: potency is read from the fitted curve at half-maximal effect; % is scaled to controls: 0 for no effect and ±100 for the full control effect
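Pol eta at 10 nM preincubated with compounds 15 min at room temperature; reaction started with fluorescent substrate (50 nM final) and read kinetically at 0 and 10 min.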
PI5P4K alpha inh: inhibitors of human PI5P4K alpha. max response, %. P48426. actives 1.2% (n = 330,000). PI5P4Kalpha enzyme, ADP-Glo luminescence, 60 min; stronger effect = lower value; active = max response of -50% or lower; inconclusive = between -30% and -50%; inactive = -30% or higher; also: value at the top dose of about 77 µM; % is scaled to controls: 0 for no effect and ±100 for the full control effect
Target sequence (P48426 whole entry, looked up): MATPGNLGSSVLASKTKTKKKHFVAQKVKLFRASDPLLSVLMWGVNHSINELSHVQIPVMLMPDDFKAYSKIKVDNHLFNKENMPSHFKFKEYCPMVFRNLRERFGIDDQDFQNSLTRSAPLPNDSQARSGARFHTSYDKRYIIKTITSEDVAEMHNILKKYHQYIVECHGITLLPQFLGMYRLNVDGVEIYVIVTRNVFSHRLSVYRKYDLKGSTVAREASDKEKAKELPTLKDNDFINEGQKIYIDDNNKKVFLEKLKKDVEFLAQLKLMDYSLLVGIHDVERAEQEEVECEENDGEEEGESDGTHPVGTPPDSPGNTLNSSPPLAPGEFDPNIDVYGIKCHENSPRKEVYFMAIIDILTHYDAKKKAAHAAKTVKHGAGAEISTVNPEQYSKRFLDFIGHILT
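Quantitative HTS of the MLSMR library against PI5P4Kalpha with substrate. ATP added last at 5 microM final; room temperature, 60 minutes. Remaining ATP depleted, ADP converted and read as luminescence.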
POLI inh: DNA polymerase iota (human) inhibition. Pol iota fluorescent replication assay, 10 min. Potency, µM (series often up to 115 µM), without a hit: at the top dose activity, negative = inhibition, hits mostly inhibitors. actives 1% (n = 390,000); also: potency is read from the fitted curve at half-maximal effect
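Pol iota at 10 nM preincubated 15 min with compounds at room temperature; reaction started with fluorescent substrate, 50 nM final. Fluorescence read kinetically at 0 and 10 min; buffer-only wells as negative control.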
FEN1 inh-2: confirmation of human FEN1 inhibitors. shares compounds with FEN1 inh-1. FEN1 flap cleavage, TAMRA/BHQ2 fluorogenic DNA substrate. Potency, µM, actives largely listed as inhibitors. actives 79% (n = 880). AID 720498; also: potency is read from the fitted curve at half-maximal effect; nearly all actives have a fitted effect of over 60% in size
* marks the source's active call; other numbers are inactive results; ? = inconclusive; nt = no result given; [ ] = remark or other dose. Unless noted, calls follow the shape of the dose curve; as a rule, active = well fitted curve in the direction sought with a large enough effect; inconclusive = small, poorly fitted or top-dose-only effect, or another doubt; inactive = no such curve, though single readings can be large; an effect the other way counts as inactive or inconclusive.

SMILES | Pol beta inh | POLK inh | FEN1 inh-1 | Pol eta inh | PI5P4K alpha inh | POLI inh | FEN1 inh-2
COc1ccc(Nc2c3ccccc3nc3ccccc23)cc1 | ? | -19% | ? | -1% | 4 | ? | 30*
O=C(COC(=O)c1ccc([N+](=O)[O-])s1)Nc1ccccc1 | 6.3µM* | -3% | -18% | ? | -7 | 89µM* | 21*
COc1ccc(S(=O)(=O)N(C)C)cc1NC(=O)Cc1ccc(S(=O)(=O)N2CCOCC2)s1 | nt | -4% | -1% | 4% | 2 | -4% | nt
O=C(Nc1cc(NC(=O)c2ccccc2Cl)ccc1Cl)c1ccccc1 | -11% | -11% | -13% | -21% | nt | -1% | nt
COc1ccc(OC)c(CNC(=O)C2CCN(c3ncnc4c3nc3n4CCCCC3)CC2)c1 | -2% | -9% | 1% | 9% | nt | -7% | nt
CC(/C=N/n1c(-c2ccccc2)n[nH]c1=S)=C\c1ccco1 | ? | -5% | 4% | ? | nt | -14% | nt
Cc1ccc2c(c1)c(/C=C/c1cc[n+](C)cc1)c(C)n2C | ? | 0% | ? | -1% | 3 | ? | 34*
COc1ccc(-c2oc3ncnc(NCCCN(C)C)c3c2-c2ccc(OC)cc2)cc1 | ? | -5%[60.1 µM] | ? | -13% | -3 | 0% | ?
Cc1ccc2c(c1)-c1c(c(C(=O)NCCc3ccccc3)nn1C)CS2 | 5% | -12%[60.1 µM] | 12% | -17% | nt | -19% | nt
O=C(COC(=O)c1ccc(S(=O)(=O)NCc2ccco2)cc1)Nc1ncc(Cl)cc1Cl | ? | -11% | 5% | -28% | -13 | 64% | nt
COc1ccc(S(=O)(=O)N2CCOCC2)cc1NC(=O)COC(=O)c1ccc([N+](=O)[O-])s1 | nt | -24% | -20% | ? | 19 | 89µM* | 6.7*
CCOc1ccccc1NC(=O)CSc1nc2ccccc2c2nc(CCn3cncc3C)nn12 | ? | -12%[60.1 µM] | -25% | -24% | nt | ? | ?
O=c1c2ccccc2nc2sc(Nc3cccc(N4CCNCC4)c3)nn12 | nt | nt | nt | nt | nt | nt | 34*
COc1ccc(NC(=O)CC(=O)Nc2ccc(OC)cc2OC)c(OC)c1 | 0% | -15% | 0% | -5% | nt | 14% | nt
CNc1ccc2c3c(cccc13)C(=O)N(C)C2=O | -25% | -1% | ? | -31% | 3 | ? | ?
O=C(CSc1nc(-c2ccccc2)nc2ccc(F)cc12)Nc1ccc(C(=O)O)cc1 | -10% | -14% | ? | ? | ? | -6% | 60*
COc1ccccc1CNC(=O)COC(=O)c1ccc([N+](=O)[O-])o1 | nt | -28% | ? | ? | 7 | ? | 30*
CCCCCCCCCCC[N+](C)(C)CC/C=C1/c2ccccc2Sc2ccc(Cl)cc21 | ? | -1% | -35% | -13% | 16 | -15% | nt
O=C(Cc1cccs1)N=Nc1c(O)[nH]c2ccc(Br)cc12 | -12% | -20% | -23% | 0% | ? | ? | nt
CC(=O)Nc1cccc(/C(C)=N/NC(=O)c2ccc(O)cc2)c1 | 0% | 3% | -19% | -11% | -15 | ? | nt
O=C(Nc1cccc(C(=O)O)c1)/C(=C\c1ccco1)NC(=O)c1ccccc1 | 16% | -30% | 0% | ? | ? | ? | nt
Cc1ccc(C)c(C(=O)Cn2ncc(Cl)c(Cl)c2=O)c1 | 4% | -17% | 2% | -11% | -4 | -6% | nt
CC1=[N+](C)c2c(ccc3cccnc23)C1(C)C | 25µM* | -11% | 45µM* | -12% | -19 | 53% | 43*
CCC[n+]1c2ccccc2cc2ccccc21 | -17% | -1% | ? | -8% | -20 | ? | nt
COc1ccc(OC)c(NC(=O)CN2C(=O)COc3ccc(S(=O)(=O)NC4CCCC4)cc32)c1 | 21% | -11%[60.1 µM] | -15% | -26% | nt | -1% | nt
SMILES | Pol beta inh | POLK inh | FEN1 inh-1 | Pol eta inh | PI5P4K alpha inh | POLI inh | FEN1 inh-2
CC(C(=O)Nc1ccccc1)n1nnc2sc3c(c2c1=O)CCCC3 (stereo unspecified) | 31% | 0% | -26% | nt | nt | ? | nt
CCOc1cc(N2CCOCC2)c(OCC)cc1NC(=O)COC(=O)c1ccc([N+](=O)[O-])o1 | nt | -23% | 28µM* | ? | 7 | 40% | 8.5*
Cc1cccc(C)c1NC(=O)COC(=O)c1ccc([N+](=O)[O-])o1 | 7% | -5% | ? | ? | 1 | ? | 13*
Cc1ncc(CO)c2c1Oc1nc(-c3ccccc3)nc(SCC(=O)Nc3cccc(O)c3)c1C2 | 3% | -17% | 5% | ? | ? | ? | nt
c1nc(N2CCC(N3CCCC3)CC2)c2cc(-c3ccc4c(c3)OCO4)ccc2n1 | nt | nt | nt | nt | nt | nt | 34*
O=C(C[n+]1ccc(/C=C/c2ccccc2)cc1)c1ccc2c(c1)OCCO2 | -2% | -45% | -13% | -16% | 6 | 59% | nt
COc1cc(/C=N/NC(=O)c2cccc(C(=O)N/N=C/c3ccc(O)c(OC)c3)n2)ccc1O | ? | -28% | ? | ? | 10 | ? | 1.3*
COc1ccc(C(=O)c2cn(CC(=O)Nc3cc(OC)cc(OC)c3)c3ccc(OC)cc3c2=O)cc1 | -26% | -23% | ? | 79µM* | nt | ? | ?
Cc1cc(C(=O)O)ccc1-c1ccc(/C=C2\SC(=O)N(CC(=O)Nc3ccc4c(c3)OCO4)C2=O)o1 | 0% | nt | nt | nt | nt | nt | nt
CC(OC(=O)c1ccc([N+](=O)[O-])o1)C(=O)NC1CCCCC1C (stereo unspecified) | nt | -16% | 13µM* | ? | -4 | -6% | 6*
CCOC(=O)c1ccc(CN(Cc2ccccc2C)S(=O)(=O)c2ccc(C(C)(C)C)cc2)cc1 | 0% | -11%[60.1 µM] | -5% | -12% | nt | 8% | nt
O=Cc1ccc2[nH]ccc2c1 | nt | 9% | 1% | nt | nt | 15% | nt
O=c1c2c(-c3ccccc3)csc2nc2c3ccccc3c(NCCN3CCOCC3)nn12 | ? | -21% | 40µM* | -12% | 10 | -26% | 21*
Cc1cccc2nc(-c3cccc(NC(=O)c4ccc(Cl)cc4)c3)cn12 | 1% | -5% | ? | 2% | -3 | ? | 60*
Cc1cc(C)c2nc3nc(C)c(C)cc3c(N)c2c1 | 16µM* | ? | 45µM* | -20% | 0 | 32µM* | 24*
CN(C)CCc1cc2c(c3c1ccc1ccccc13)OCO2 | 20µM* | ? | ? | -24% | 6 | ? | 21*
CCOc1cc(/C=N/NC(=O)C(=O)Nc2cc(Cl)ccc2C)ccc1O | -10% | -3% | -12% | 5% | -5 | ? | nt

High-throughput results: PubChem BioAssay, National Center for Advancing Translational Sciences (NCATS)
